In PubChem BioAssay AID602296 (Broad Institute, 2012):
Screen size: about 2,000 compounds; about 190 (9.5%) were called active. Roughly 14% stayed inconclusive and do not appear here.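 How the source made its calls: active means fitted activation curve crossing 40% at a concentration no higher than the sample's top valid tested dose; inconclusive means flat fitted curve at 30% to 70% activation, or poor curve fit; inactive means signal decrease, flat curve within 30%, or the rest.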 These entries were drawn from the full list.

Experiment: sustained heat shock response element induction – cell-based, mouse, luciferase, cherry-pick, dose, confirmation (AID 602296);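 further: test compounds applied by themselves with no MG132 co-treatment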
Conditions: NIH3T3-HGL HSF-1 response element luciferase, 48 h; series mostly up to 26 µM; activation: at the top concentration

activation, inactive:
O=C(NC1CCCN(Cc2ccccc2F)C1)c1cccs1 (stereo unspecified) -6.74%
O=C(O)c1cc([N+](=O)[O-])c(NCCC2=CCCCC2)c([N+](=O)[O-])c1 -5.64%
O=C(Nc1cccc(Cl)c1)C1CCCN(S(=O)(=O)c2ccc(F)cc2)C1 (stereo unspecified) -0.929%
COC(=O)Nc1ccc(S(=O)(=O)Nc2cccc3ccccc23)cc1 -34.8%
O=C(CCn1c(=O)oc2ccccc21)Nc1ccccc1 5.77%
CC1(C)Cc2nc(NCCN3CCOCC3)c(C#N)cc2CO1 -12.8%
CC(=O)C1=C(O)C(=O)N(c2nccs2)C1c1ccccc1 (stereo unspecified) -6.69%
Cc1[nH]nc(-c2ccc(O)c(C)c2O)c1-c1cnn(-c2ccccc2)c1 -13.3%
CCOC(=O)C1=C(C)Nc2ncnn2C1c1ccc2c(c1)OCO2 (stereo unspecified) -2.17%
COCCCNC(=O)c1c[nH]c2ccc(S(=O)(=O)N3CCc4ccccc43)cc2c1=O -7.37%
NS(=O)(=O)c1ccc(CCNC(=O)c2ccc([N+](=O)[O-])s2)cc1 -4.33%
CC(=O)Cc1cc(O)c2ccccc2c1OC(=O)c1ccccc1 9.89%
O=C1CC(NNc2ccccc2)C(=O)N1c1ccccc1 (stereo unspecified) -54.7%
CCOC(=O)c1c(NC(=O)c2nn(CC)cc2Br)c(C#N)nn1-c1ccccc1 -52.7%
Cc1cc(NC(=O)c2cc(C)on2)n(-c2ccccc2)n1 -10.5%
Cc1oc2ccc(NS(=O)(=O)c3ccc(C(C)(C)C)cc3)cc2c1C(=O)Nc1ccccc1 -31.3%
CCCc1[nH]nc2c1C(c1cc(OC)ccc1F)C(C#N)=C(N)O2 (stereo unspecified) -18.2%
O=C(CN1C(=O)NC(Cc2c[nH]c3ccccc23)C1=O)Nc1cccc(S(=O)(=O)N2CCOCC2)c1 (stereo unspecified) -5.34%
CCOC(=O)C(C)(C)N(Cc1ccc(C)cc1)S(=O)(=O)c1ccc(Cl)c([N+](=O)[O-])c1 -87.3%
Oc1ccc(-c2cnc(-c3ccc(O)cc3)nc2)cc1 -63.3%
Cc1cccc2cc(CN(Cc3ccco3)C(c3nnnn3CCc3ccccc3)C(C)C)c(=O)[nH]c12 (stereo unspecified) -36.5%
COCCNC(=O)c1cccc(OC2CCN(Cc3ccc(Cl)c(F)c3)CC2)c1 -23.6%
CCCCOCCCN1CC(=O)N2[C@@H](Cc3c([nH]c4ccccc34)C2(C)C)C1=O -3.37%
Cc1ccc(-c2cc(C(F)(F)F)c(C#N)c(SCC(=O)O)n2)cc1 -15.1%
CCOC(=O)C1=C(c2ccccc2)NC(=O)NC1c1cc(Br)c(O)c(OC)c1 (stereo unspecified) -26.7% [at 12 µM]
CCCn1nc([N+](=O)[O-])c(C(C#N)c2nc3ccccc3o2)c(Cl)c1=O (stereo unspecified) -72.7%
O=C(COC(=O)c1ccc(S(=O)(=O)NCc2ccco2)cc1)Nc1ccccc1OC(F)F 7.76%
Cc1cc(C)nc(Sc2nc(Cl)nc(N(c3ccccc3)c3ccccc3)n2)n1 -20.4%
COc1cc(-c2nc(-c3ccc4c(c3)-c3ccccc3S4(=O)=O)c(-c3ccccc3)[nH]2)cc(OC)c1O -40.3%
CCC(=O)Nc1c(S(=O)(=O)c2ccccc2)c2nc3ccccc3nc2n1C(C)c1ccccc1 (stereo unspecified) -20.5%
CCOc1cc(/C=C2/C(=O)ON=C2C)ccc1OCc1ccc(F)cc1 44.8%
O=C(CSc1ncn[nH]1)c1cccc([N+](=O)[O-])c1 -0.937%
COc1cc(-c2nnc3sc(Cc4ccc(Cl)cc4)nn23)cc(OC)c1OC -27.6%
O=C(CN(C(=O)c1csnn1)c1ccc(F)c(Cl)c1)NCc1ccc(F)cc1 -5.21%
CC(C)(C)Cc1nc2ccccc2n1CCc1ccccc1 -18.4%
COC(=O)c1ccc(CSc2nc3ccccc3c(=O)n2CC(C)C)o1 11%
CC(c1ccc(F)cc1)n1c(Cn2ncc3ccccc3c2=O)n[nH]c1=S (stereo unspecified) 12.2%
OC(CNCc1ccco1)Cn1c2ccc(Br)cc2c2cc(Br)ccc21 (stereo unspecified) 3.97%
COc1ccccc1N1CCN(C(=O)c2ccc3c(=O)n(Cc4ccco4)c(=S)[nH]c3c2)CC1 4.32%
CCCCNC(=S)N(Cc1ccco1)Cc1cc2cc3c(cc2[nH]c1=O)OCCO3 -47%
O=C1N/C(=C\c2ccc(O)cc2)C(O)=C1C=NCc1ccccc1 -52%
Cc1cccc(C(C#N)c2ccc(Cl)nn2)c1 (stereo unspecified) 5.31%
COc1ccc2[nH]c(C)c(CCNc3ccc(C(F)(F)F)cc3[N+](=O)[O-])c2c1 -55.4%
O=S(=O)(c1ccccc1)c1ncc(C(F)(F)F)cc1Cl -104%
O=C(CCCn1c(=S)[nH]c2ccc(Br)cc2c1=O)NCC1CCCO1 (stereo unspecified) 2.17%
COc1ccc(C(=O)N(C)CC(O)c2ccccc2)cc1OC1CCN(C(C)=O)CC1 (stereo unspecified) -5.01%
O=C1c2ccccc2-c2onc3ccc(N4CCCC4)c1c23 26.1%
COC(=O)Cc1ccc(NC(=O)c2ccc(C)c(C)c2)cc1 -71.3%
CCOC(=O)c1c(S(=O)(=O)NCC2CCN(CCc3cccs3)CC2)c(C)n(C)c1C 5.71%
Cc1nn(C)c(Oc2ccccc2)c1CCNS(=O)(=O)c1ccc(Cl)cc1 -52.3%
CN1C(=O)C2(c3ccccc31)N(C)CC(c1ccccn1)C21SC(=S)N(Cc2ccco2)C1=O (stereo unspecified) -66.3%
COC(=O)C1=C(C)NC(=S)NC1c1ccc(-c2cccc(Cl)c2)o1 (stereo unspecified) -17.3%
Cc1ccc(C(c2c(C)nn(-c3ccccc3)c2N)c2c(C)nn(-c3ccccc3)c2N)cc1 -5.45%
COc1cc(CNC2CCCC2)cc(OC)c1 2.54%
CCn1c(SCC(=O)N2CCOCC2)nc2oc3c(Cl)cc(Cl)cc3c(=O)c2c1=O 7.32%
CC(=O)c1ccc(NC(=O)CCCN2C(=O)/C(=C/C(C)=C/c3ccccc3)SC2=S)cc1 -9.9%
Cc1noc(C)c1COC(=O)c1ccccc1Oc1ccccc1 -13.4%
CCc1nnc(NC(=O)C(NC(=O)c2ccccc2Cl)C(C)C)s1 (stereo unspecified) -4.42%
COC(=O)c1sccc1NC(=O)Nc1cccc(F)c1 -0.711%
Cc1cc(SCC(=O)N/N=C/c2ccc(O)c(O)c2)c(C)cc1Br -70.1%
Cn1c(SCc2cccc(C(F)(F)F)c2)nnc1-c1ccco1 6.26%
Clc1ccc(CSc2nnc(-c3sccc3-n3cccc3)o2)cc1 -42.5%
Fc1ccc(Sc2ccccc2CNC2=NCCN2)cc1 -23.8%
O=S(=O)(c1ccc(Cl)c(NC(=S)N/N=C/c2ccc(O)cc2)c1)N1CCOCC1 -6.39%
O=c1c(Cl)cc(Cl)nn1-c1ccccc1 -99.9%
CCc1cc2c(SCC#N)ncnc2s1 11.3%
